# Measured values from PubChem BioAssay AID1159580 (chemical genetic matrix, 2015).
# Hit rate of the full screen: of about 5,500 compounds, about 2,000 (36%) were called active. Inconclusive results (about 18%) are left out. Some of the results follow. Values without a mark were called inactive. No stated cut-off is given here; in the data, active means normalized growth mostly below about 0.91 (no sharp cut-off); inconclusive means no clear call, values can overlap the other calls; inactive means mostly above about 0.92.
# Experiment: chemical genetic growth profiling, strain panel (AID 1159580);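 further: tested at 20 µM; growth read once vehicle control cultures reached saturation at 30 °C; 1 = growth at the plate median or of vehicle wells; lower values mean less growth of the strain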
# Conditions: growth OD
smiles,measurement,setting,value
CCC(Cc1c(I)cc(I)c(N)c1I)C(=O)O (stereo unspecified),normalized growth,"S. cerevisiae deletion strains, locus YKL009W, strain mrt4, active compounds read low",0.974
same,normalized growth,"S. cerevisiae deletion strains, locus YKL068W, active compounds read low",0.986
same,normalized growth,"S. cerevisiae deletion strains, locus YKL085W, strain MDH1 (second series), active compounds read low",0.982
same,normalized growth,"S. cerevisiae deletion strains, locus YKL085W, strain MDH1, active compounds read low",0.982
same,normalized growth,"S. cerevisiae deletion strains, locus YKL160W, strain elf1, active compounds read low",0.961
same,normalized growth,"S. cerevisiae deletion strains, locus YKL190W, strain CNB1, active compounds read low",1
same,normalized growth,"S. cerevisiae deletion strains, locus YKR001C, strain vps1, active compounds read low",0.996
same,normalized growth,"S. cerevisiae deletion strains, locus YKR026C, strain gcn3, active compounds read low",0.946
same,normalized growth,"S. cerevisiae deletion strains, locus YKR091W, strain srl3, active compounds read low",0.941
same,normalized growth,"S. cerevisiae deletion strains, locus YLL001W, strain dnm1, active compounds read low",0.977
same,normalized growth,"S. cerevisiae deletion strains, locus YLL026W, active compounds read low",0.96
same,normalized growth,"S. cerevisiae deletion strains, locus YLL041C, strain sdh2, active compounds read low",0.954
same,normalized growth,"S. cerevisiae deletion strains, locus YLR027C, strain aat2, active compounds read low",0.964
same,normalized growth,"S. cerevisiae deletion strains, locus YLR039C, strain RIC1, active compounds read low",0.933
same,normalized growth,"S. cerevisiae deletion strains, locus YLR058C, strain SHM2, active compounds read low",1
same,normalized growth,"S. cerevisiae deletion strains, locus YLR102C, strain apc9, active compounds read low",0.999
same,normalized growth,"S. cerevisiae deletion strains, locus YLR113W, strain HOG1, active compounds read low",0.127 (active)
same,normalized growth,"S. cerevisiae deletion strains, locus YLR221C, strain rsa3, active compounds read low",0.876 (active)
same,normalized growth,"S. cerevisiae deletion strains, locus YLR258W, strain gsy2, active compounds read low",0.909 (active)
same,normalized growth,"S. cerevisiae deletion strains, locus YLR262C, strain YPT6 (second series), active compounds read low",0.698 (active)
same,normalized growth,"S. cerevisiae deletion strains, locus YLR262C, strain YPT6, active compounds read low",0.936
same,normalized growth,"S. cerevisiae deletion strains, locus YLR268W, strain sec22, active compounds read low",1
same,normalized growth,"S. cerevisiae deletion strains, locus YLR320W, strain mms22, active compounds read low",0.873 (active)
same,normalized growth,"S. cerevisiae deletion strains, locus YLR330W, strain CHS5, active compounds read low",0.999
same,normalized growth,"S. cerevisiae deletion strains, locus YLR342W, strain FKS1 (second series), active compounds read low",1
same,normalized growth,"S. cerevisiae deletion strains, locus YLR342W, strain FKS1, active compounds read low",0.944
same,normalized growth,"S. cerevisiae deletion strains, locus YLR357W, strain rsc2, active compounds read low",1.02
same,normalized growth,"S. cerevisiae deletion strains, locus YLR370C, strain arc18, active compounds read low",0.95
same,normalized growth,"S. cerevisiae deletion strains, locus YLR371W, strain rom2, active compounds read low",1
same,normalized growth,"S. cerevisiae deletion strains, locus YLR384C, strain iki3, active compounds read low",0.954
same,normalized growth,"S. cerevisiae deletion strains, locus YLR418C, strain cdc73, active compounds read low",1.02
same,normalized growth,"S. cerevisiae deletion strains, locus YML016C, strain PPZ1, active compounds read low",0.995
same,normalized growth,"S. cerevisiae deletion strains, locus YML032C, strain rad52, active compounds read low",1.02
same,normalized growth,"S. cerevisiae deletion strains, locus YML120C, strain ndi1, active compounds read low",0.95
same,normalized growth,"S. cerevisiae deletion strains, locus YML124C, strain tub3, active compounds read low",0.992
same,normalized growth,"S. cerevisiae deletion strains, locus YMR058W, strain fet3, active compounds read low",0.944
same,normalized growth,"S. cerevisiae deletion strains, locus YMR078C, strain ctf18, active compounds read low",1
same,normalized growth,"S. cerevisiae deletion strains, locus YMR125W, strain sto1, active compounds read low",0.948
same,normalized growth,"S. cerevisiae deletion strains, locus YMR129W, active compounds read low",0.932
same,normalized growth,"S. cerevisiae deletion strains, locus YMR205C, strain PFK2, active compounds read low",0.906
same,normalized growth,"S. cerevisiae deletion strains, locus YMR223W, strain ubp8, active compounds read low",1.01
same,normalized growth,"S. cerevisiae deletion strains, locus YMR231W, strain pep5, active compounds read low",0.97
same,normalized growth,"S. cerevisiae deletion strains, locus YMR263W, strain SAP30, active compounds read low",0.989
same,normalized growth,"S. cerevisiae deletion strains, locus YMR307W, strain GAS1, active compounds read low",0.963
same,normalized growth,"S. cerevisiae deletion strains, locus YNL067W, strain RPL9B, active compounds read low",1.01
same,normalized growth,"S. cerevisiae deletion strains, locus YNL071W, strain lat1, active compounds read low",0.689 (active)
same,normalized growth,"S. cerevisiae deletion strains, locus YNL128W, strain TEP1, active compounds read low",1.01
same,normalized growth,"S. cerevisiae deletion strains, locus YNL153C, strain GIM3, active compounds read low",1.01
same,normalized growth,"S. cerevisiae deletion strains, locus YNL183C, strain NPR1, active compounds read low",0.0218 (active)
same,normalized growth,"S. cerevisiae deletion strains, locus YNL209W, strain ssb2, active compounds read low",0.966
same,normalized growth,"S. cerevisiae deletion strains, locus YNL233W, strain BNI4, active compounds read low",1.01
same,normalized growth,"S. cerevisiae deletion strains, locus YNL248C, strain rpa49, active compounds read low",0.887
same,normalized growth,"S. cerevisiae deletion strains, locus YNL250W, strain rad50, active compounds read low",0.994
same,normalized growth,"S. cerevisiae deletion strains, locus YNL271C, strain bni1, active compounds read low",0.979
same,normalized growth,"S. cerevisiae deletion strains, locus YNL298W, strain CLA4, active compounds read low",0.981
same,normalized growth,"S. cerevisiae deletion strains, locus YNL307C, strain MCK1, active compounds read low",0.997
same,normalized growth,"S. cerevisiae deletion strains, locus YNL322C, strain KRE1 (second series), active compounds read low",0.932
same,normalized growth,"S. cerevisiae deletion strains, locus YNL322C, strain KRE1, active compounds read low",1
same,normalized growth,"S. cerevisiae deletion strains, locus YNR049C, strain mso1, active compounds read low",0.925
same,normalized growth,"S. cerevisiae deletion strains, locus YNR052C, strain pop2, active compounds read low",0.998
same,normalized growth,"S. cerevisiae deletion strains, locus YOL006C, strain TOP1, active compounds read low",1.01
same,normalized growth,"S. cerevisiae deletion strains, locus YOL012C, strain htz1",1.15
same,normalized growth,"S. cerevisiae deletion strains, locus YOL147C, strain pex11, active compounds read low",0.999
same,normalized growth,"S. cerevisiae deletion strains, locus YOR001W, strain rrp6, active compounds read low",1
same,normalized growth,"S. cerevisiae deletion strains, locus YOR061W, strain CKA2, active compounds read low",0.997
same,normalized growth,"S. cerevisiae deletion strains, locus YOR069W, strain VPS5, active compounds read low",0.999
same,normalized growth,"S. cerevisiae deletion strains, locus YOR070C, strain gyp1, active compounds read low",0.917 (active)
same,normalized growth,"S. cerevisiae deletion strains, locus YOR080W, strain dia2, active compounds read low",0.95
same,normalized growth,"S. cerevisiae deletion strains, locus YOR083W, strain WHI5, active compounds read low",0.949
same,normalized growth,"S. cerevisiae deletion strains, locus YOR106W, strain vam3, active compounds read low",0.943
same,normalized growth,"S. cerevisiae deletion strains, locus YOR136W, strain idh2, active compounds read low",1.02
same,normalized growth,"S. cerevisiae deletion strains, locus YOR144C, strain elg1, active compounds read low",0.985
same,normalized growth,"S. cerevisiae deletion strains, locus YOR184W, strain ser1, active compounds read low",1.01
same,normalized growth,"S. cerevisiae deletion strains, locus YOR231W, strain MKK1, active compounds read low",0.113 (active)
same,normalized growth,"S. cerevisiae deletion strains, locus YOR265W, strain rbl2, active compounds read low",0.951
same,normalized growth,"S. cerevisiae deletion strains, locus YOR270C, strain vph1, active compounds read low",0.784
same,normalized growth,"S. cerevisiae deletion strains, locus YOR290C, strain snf2, active compounds read low",0.92
same,normalized growth,"S. cerevisiae deletion strains, locus YOR316C, strain cot1, active compounds read low",0.999
same,normalized growth,"S. cerevisiae deletion strains, locus YPL051W, strain arl3, active compounds read low",0.925
same,normalized growth,"S. cerevisiae deletion strains, locus YPL055C, strain LGE1, active compounds read low",1.04
same,normalized growth,"S. cerevisiae deletion strains, locus YPL078C, strain atp4, active compounds read low",0.974
same,normalized growth,"S. cerevisiae deletion strains, locus YPL106C, strain sse1, active compounds read low",0.951
same,normalized growth,"S. cerevisiae deletion strains, locus YPL240C, strain hsp82, active compounds read low",0.939
same,normalized growth,"S. cerevisiae deletion strains, locus YPL241C, strain CIN2, active compounds read low",0.975
same,normalized growth,"S. cerevisiae deletion strains, locus YPL256C, strain CLN2, active compounds read low",0.126 (active)
same,normalized growth,"S. cerevisiae deletion strains, locus YPR119W, strain clb2, active compounds read low",0.988
same,normalized growth,"S. cerevisiae deletion strains, locus YPR141C, strain kar3, active compounds read low",0.988
same,normalized growth,"S. cerevisiae deletion strains, locus YPR163C, strain tif3, active compounds read low",1.01
same,normalized growth,"S. cerevisiae deletion strains, locus YPR167C, strain met16, active compounds read low",1
same,normalized growth,"S. cerevisiae deletion strains, strain wtn01, active compounds read low",1
same,normalized growth,"S. cerevisiae strains, strain wild type, active compounds read low",0.999
